PubChem BioAssay AID1159580 (chemical genetic matrix, 2015)
About 2,000 (36%) of roughly 5,500 compounds were called active. Another 18% or so got no clear call; they are omitted. Cut-off read from the data, not from the text of the source: active = normalized growth mostly below about 0.91 (no sharp cut-off); inconclusive = no clear call, values can overlap the other calls; inactive = mostly above about 0.92. This is one part of the list.

Experiment: chemical genetic growth profiling, strain panel (AID 1159580);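 note: tested at 20 µM; growth read once vehicle control cultures reached saturation at 30 °C; 1 = growth at the plate median or of vehicle wells; lower values mean less growth of the strain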
Conditions: growth OD
[1] = S. cerevisiae deletion strains, locus YAL040C, strain CLN3, stronger effect = lower value
[2] = S. cerevisiae deletion strains, locus YCL061C, strain MRC1 (second series), stronger effect = lower value
[3] = S. cerevisiae deletion strains, locus YER002W, strain NOP16, stronger effect = lower value
[4] = S. cerevisiae deletion strains, locus YMR263W, strain SAP30, stronger effect = lower value
[5] = S. cerevisiae deletion strains, locus YNL153C, strain GIM3, stronger effect = lower value
[6] = S. cerevisiae deletion strains, locus YNL175C, strain NOP13, stronger effect = lower value
[7] = S. cerevisiae deletion strains, locus YNL197C, strain WHI3, stronger effect = lower value
[8] = S. cerevisiae deletion strains, locus YNL224C, strain SQS1, stronger effect = lower value
[9] = S. cerevisiae deletion strains, locus YNL322C, strain KRE1, stronger effect = lower value
[10] = S. cerevisiae deletion strains, locus YOR083W, strain WHI5 (second series), stronger effect = lower value
[11] = S. cerevisiae deletion strains, locus YDR150W, strain NUM1, stronger effect = lower value
[12] = S. cerevisiae deletion strains, locus YGR078C, strain PAC10, stronger effect = lower value
[13] = S. cerevisiae deletion strains, locus YJR075W, strain HOC1, stronger effect = lower value
[14] = S. cerevisiae deletion strains, locus YPL241C, strain CIN2, stronger effect = lower value
[15] = S. cerevisiae deletion strains, locus YDL101C, strain DUN1, stronger effect = lower value
[16] = S. cerevisiae deletion strains, locus YHR030C, strain SLT2, stronger effect = lower value
[17] = S. cerevisiae deletion strains, locus YAL013W, strain DEP1, stronger effect = lower value
[18] = S. cerevisiae deletion strains, locus YBR229C, strain ROT2, stronger effect = lower value
[19] = S. cerevisiae deletion strains, locus YEL061C, strain CIN8, stronger effect = lower value
[20] = S. cerevisiae deletion strains, locus YHR087W, strain rtc3, stronger effect = lower value
[21] = S. cerevisiae deletion strains, locus YJL187C, strain SWE1, stronger effect = lower value
[22] = S. cerevisiae deletion strains, locus YJR043C, strain POL32, stronger effect = lower value
[23] = S. cerevisiae deletion strains, locus YKL190W, strain CNB1, stronger effect = lower value
[24] = S. cerevisiae deletion strains, locus YLR039C, strain RIC1, stronger effect = lower value
[25] = S. cerevisiae deletion strains, locus YLR058C, strain SHM2 (second series), stronger effect = lower value
[26] = S. cerevisiae deletion strains, locus YLR085C, strain ARP6, stronger effect = lower value
[27] = S. cerevisiae deletion strains, locus YLR262C, strain YPT6, stronger effect = lower value
[28] = S. cerevisiae deletion strains, locus YML094W, strain GIM5, stronger effect = lower value
[29] = S. cerevisiae deletion strains, locus YMR219W, strain ESC1, stronger effect = lower value
[30] = S. cerevisiae deletion strains, locus YNL298W, strain CLA4 (second series), stronger effect = lower value
[31] = S. cerevisiae deletion strains, locus YNR030W, strain Alg12, stronger effect = lower value
[32] = S. cerevisiae deletion strains, locus YPL055C, strain LGE1, stronger effect = lower value
[33] = S. cerevisiae deletion strains, locus YPR135W, strain CTF4, stronger effect = lower value

Measured: normalized growth

Cc1[nH]c2ccc(O)cc2c1CCN
inactive: [1] 1 | [2] 1.01 | S. cerevisiae deletion strains, locus YDR363W, strain ESC2, stronger effect = lower value 1.05 | [3] 1 | [4] 1.01 | [5] 1.03 | [6] 1.01 | [7] 0.987 | [8] 0.996 | [9] 1.02 | [10] 0.999

CCc1cccc(N(C)C(N)=Nc2cccc3ccccc23)c1
inactive: [1] 0.98 | [2] 0.989 | [11] 0.998 | [3] 1.03 | [12] 0.97 | [13] 0.983 | [6] 1.03 | [7] 1 | [8] 0.993 | [10] 0.931 | [14] 0.989

N/C(Cc1cccc2ccccc12)=N/OC(=O)c1ccc(Cl)cc1
active: [16] 0.666 | S. cerevisiae deletion strains, locus YLR113W, strain HOG1, stronger effect = lower value 0.858
inactive: S. cerevisiae deletion strains, locus YAR019C, strain CDC15, stronger effect = lower value 0.954 | S. cerevisiae deletion strains, locus YBL105C, strain PKC1, stronger effect = lower value 0.952 | S. cerevisiae deletion strains, locus YBR135W, strain CKS1, stronger effect = lower value 0.947 | S. cerevisiae deletion strains, locus YBR136W, strain MEC1, stronger effect = lower value 0.93 | S. cerevisiae deletion strains, locus YBR160W, strain CDC28, stronger effect = lower value 0.928 | S. cerevisiae deletion strains, locus YDL017W, strain CDC7, stronger effect = lower value 0.949 | S. cerevisiae deletion strains, locus YDL028C, strain MPS1, stronger effect = lower value 0.916 | [15] 0.961 | S. cerevisiae deletion strains, locus YDL108W, strain KIN28, stronger effect = lower value 0.934 | S. cerevisiae deletion strains, locus YDL132W, strain cdc53, stronger effect = lower value 0.951 | S. cerevisiae deletion strains, locus YDL214C, strain PRR2, stronger effect = lower value 0.85 | S. cerevisiae deletion strains, locus YDR052C, strain DBF4, stronger effect = lower value 0.967 | S. cerevisiae deletion strains, locus YDR054C, strain cdc34, stronger effect = lower value 0.952 | S. cerevisiae deletion strains, locus YDR226W, strain ADK1, stronger effect = lower value 0.954 | S. cerevisiae deletion strains, locus YDR477W, strain SNF1, stronger effect = lower value 0.937 | S. cerevisiae deletion strains, locus YER123W, strain YCK3, stronger effect = lower value 0.878 | S. cerevisiae deletion strains, locus YER133W, strain GLC7, stronger effect = lower value 0.889 | S. cerevisiae deletion strains, locus YFL009W, strain cdc4, stronger effect = lower value 0.938 | S. cerevisiae deletion strains, locus YFL029C, strain CAK1, stronger effect = lower value 0.936 | S. cerevisiae deletion strains, locus YFR003C, strain YPI1, stronger effect = lower value 0.955 | S. cerevisiae deletion strains, locus YFR019W, strain FAB1, stronger effect = lower value 0.928 | S. cerevisiae deletion strains, locus YFR028C, strain CDC14, stronger effect = lower value 0.956 | S. cerevisiae deletion strains, locus YGR040W, strain KSS1, stronger effect = lower value 0.937 | S. cerevisiae deletion strains, locus YGR052W, strain FMP48, stronger effect = lower value 0.941 | S. cerevisiae deletion strains, locus YGR092W, strain DBF2, stronger effect = lower value 0.931 | S. cerevisiae deletion strains, locus YHR079C, strain IRE1, stronger effect = lower value 0.965 | S. cerevisiae deletion strains, locus YHR082C, strain KSP1, stronger effect = lower value 0.953 | S. cerevisiae deletion strains, locus YHR205W, strain SCH9, stronger effect = lower value 0.835 | S. cerevisiae deletion strains, locus YIL147C, strain SLN1, stronger effect = lower value 0.94 | S. cerevisiae deletion strains, locus YJL095W, strain BCK1, stronger effect = lower value 0.874 | S. cerevisiae deletion strains, locus YJL128C, strain PBS2, stronger effect = lower value 0.935 | S. cerevisiae deletion strains, locus YJL157C, strain FAR1, stronger effect = lower value 0.899 | S. cerevisiae deletion strains, locus YJR016C, strain ILV3, stronger effect = lower value 0.962 | S. cerevisiae deletion strains, locus YJR066W, strain TOR1 (second series), stronger effect = lower value 0.879 | S. cerevisiae deletion strains, locus YJR066W, strain TOR1, stronger effect = lower value 0.847 | S. cerevisiae deletion strains, locus YKL048C, strain ELM1, stronger effect = lower value 0.967 | S. cerevisiae deletion strains, locus YKL067W, strain YNK1, stronger effect = lower value 0.846 | S. cerevisiae deletion strains, locus YKL101W, strain HSL1, stronger effect = lower value 0.939 | S. cerevisiae deletion strains, locus YKL193C, strain SDS22, stronger effect = lower value 0.978 | S. cerevisiae deletion strains, locus YKL203C, strain TOR2, stronger effect = lower value 0.969 | S. cerevisiae deletion strains, locus YLR133W, strain CKI1, stronger effect = lower value 0.876 | S. cerevisiae deletion strains, locus YLR403W, strain SFP1, stronger effect = lower value 0.919 | S. cerevisiae deletion strains, locus YML070W, strain DAK1, stronger effect = lower value 0.892 | S. cerevisiae deletion strains, locus YMR001C, strain CDC5, stronger effect = lower value 0.963 | S. cerevisiae deletion strains, locus YMR205C, strain PFK2 (second series), stronger effect = lower value 0.872 | S. cerevisiae deletion strains, locus YMR277W, strain FCP1, stronger effect = lower value 0.925 | S. cerevisiae deletion strains, locus YNL006W, strain LST8, stronger effect = lower value 0.977 | S. cerevisiae deletion strains, locus YNL020C, strain ARK1, stronger effect = lower value 0.909 | S. cerevisiae deletion strains, locus YNL161W, strain CBK1, stronger effect = lower value 0.963 | S. cerevisiae deletion strains, locus YNL183C, strain NPR1, stronger effect = lower value 0.92 | S. cerevisiae deletion strains, locus YNL207W, strain RIO2, stronger effect = lower value 0.932 | S. cerevisiae deletion strains, locus YNL222W, strain SSU72, stronger effect = lower value 0.95 | S. cerevisiae deletion strains, locus YNL307C, strain MCK1 (second series), stronger effect = lower value 0.941 | S. cerevisiae deletion strains, locus YOL078W, strain AVO1, stronger effect = lower value 0.943 | S. cerevisiae deletion strains, locus YOL136C, strain PFK27, stronger effect = lower value 0.927 | S. cerevisiae deletion strains, locus YOR061W, strain CKA2, stronger effect = lower value 0.892 | S. cerevisiae deletion strains, locus YOR119C, strain RIO1, stronger effect = lower value 0.917 | S. cerevisiae deletion strains, locus YOR231W, strain MKK1, stronger effect = lower value 0.926 | S. cerevisiae deletion strains, locus YOR329C, strain SCD5, stronger effect = lower value 0.968 | S. cerevisiae deletion strains, locus YPL031C, strain PHO85, stronger effect = lower value 0.915 | S. cerevisiae deletion strains, locus YPL153C, strain RAD53, stronger effect = lower value 0.927 | S. cerevisiae deletion strains, locus YPL204W, strain HRR25, stronger effect = lower value 0.922 | S. cerevisiae deletion strains, locus YPL209C, strain IPL1, stronger effect = lower value 0.964 | S. cerevisiae deletion strains, locus YPL256C, strain CLN2, stronger effect = lower value 0.888 | S. cerevisiae deletion strains, locus YPR025C, strain CCL1, stronger effect = lower value 0.947 | S. cerevisiae deletion strains, locus YPR106W, strain ISR1, stronger effect = lower value 0.986 | S. cerevisiae deletion strains, locus YPR111W, strain DBF20, stronger effect = lower value 0.916 | S. cerevisiae deletion strains, strain NNK1, stronger effect = lower value 0.948 | S. cerevisiae deletion strains, strain TSCII, stronger effect = lower value 0.926

N/C(Cc1cccc2ccccc12)=N/O
active: [14] 1.22 [resistant]
inactive: [17] 1 | [18] 1.02 | [15] 1.01 | [11] 0.986 | [19] 1.02 | [12] 1.01 | [16] 1.02 | [20] 1.02 | [21] 1.02 | [22] 1.02 | [13] 1.05 | [23] 1.02 | [24] 1.06 | [25] 1.01 | [26] 1.14 | [27] 1.02 | [28] 1.01 | [29] 1.03 | [4] 1.04 | S. cerevisiae deletion strains, locus YMR307W, strain GAS1, stronger effect = lower value 1.17 | [5] 0.997 | [30] 1.02 | [9] 1 | [31] 1 | S. cerevisiae deletion strains, locus YOL006C, strain TOP1, stronger effect = lower value 1.05 | [32] 0.897 | [33] 0.945 | S. cerevisiae strains, strain wild type, stronger effect = lower value 1.02

O=C(O)CCCNCc1cccc2ccccc12
inactive: [17] 1.01 | [18] 1.01 | [15] 0.998 | [11] 0.984 | [19] 1.01 | [12] 1.01 | S. cerevisiae deletion strains, locus YGR229C, strain SMI1, stronger effect = lower value 1 | [16] 1.02 | [20] 1.01 | [21] 1 | [22] 1.01 | [13] 0.974 | [23] 1 | [24] 1 | [25] 1 | [26] 1.01 | [27] 0.999 | [28] 1.07 | [29] 0.992 | [4] 1 | [5] 0.992 | [30] 1 | [9] 1.01 | [31] 1 | [32] 1.03 | [14] 1.06 | [33] 1.05
